Measured values reported in the supplement of paper PMC10849652.
About 7,900 targets were measured; listed, in parts, are those with a hit and a random draw of the rest. About 0.6% of all pairs of compound and target were hits. A number with no mark means an inactive call.

Assays:
Test in all cases: log2 fold change, soluble protein after heating vs DMSO (PISA); higher = thermal stabilisation; K562 cells, 10 uM, 30 min; active = over 0.2 and 3.5 SD of the protein, either way, in both replicates (recomputed)
[1] = compound: CNC(=O)C1=CC=CC=C1NC2=NC(=NC=C2Cl)NC3=C(C=C(C=C3)N4CCOCC4)OC
Outline: (§1)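 K562 cells at 2×10^6 cells/mL were given 10 μM compound for 30 min. Aliquots then went through 3 min of heating across 48°C-58°C, were pooled, and were extracted in PBS with 0.5% NP-40 at 4°C, and the supernatant after 21,000xg for 90 min was quantified by TMTpro 16plex LC-MS/MS with channel sums equalised. Thermal stability relative to control samples, from duplicates, is given as log2 fold change.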

sotrastaurin = compound: CN1CCN(c2nc(C3=C(c4c[nH]c5ccccc45)C(=O)NC3=O)c3ccccc3n2)CC1 [sotrastaurin]
Outline: as §1

alvocidib = compound: CN1CC[C@H](c2c(O)cc(O)c3c(=O)cc(-c4ccccc4Cl)oc23)[C@H](O)C1 [alvocidib]
Outline: as §1

Tubastatin A = compound: CN1CCc2c(c3ccccc3n2Cc2ccc(C(=O)NO)cc2)C1 [Tubastatin A]
Outline: as §1

defactinib = compound: CNC(=O)c1ccc(Nc2ncc(C(F)(F)F)c(NCc3nccnc3N(C)S(C)(=O)=O)n2)cc1 [defactinib]
Outline: as §1

rucaparib = compound: CNCc1ccc(-c2[nH]c3cc(F)cc4c3c2CCNC4=O)cc1 [rucaparib]
Outline: as §1

encorafenib = compound: COC(=O)N[C@@H](C)CNc1nccc(-c2cn(C(C)C)nc2-c2cc(Cl)cc(NS(C)(=O)=O)c2F)n1 [encorafenib]
Outline: as §1

[2] = compound: COC(=O)[C@H](CCSC)NC(=O)C1=C(C=C(C=C1)NC[C@H](CS)N)C2=CC=CC=C2
Outline: as §1

saracatinib = compound: CN1CCN(CCOc2cc(OC3CCOCC3)c3c(Nc4c(Cl)ccc5c4OCO5)ncnc3c2)CC1 [saracatinib]
Outline: as §1

[3] = compound: CNc1nc(-c2ccc3c(N)n[nH]c3c2)cc(N2C[C@@H](C(=O)NC3CCCCC3)CC[C@H]2C)n1
Outline: as §1

UniProt Q6UUV7, sequence (Q6UUV7 whole entry, looked up): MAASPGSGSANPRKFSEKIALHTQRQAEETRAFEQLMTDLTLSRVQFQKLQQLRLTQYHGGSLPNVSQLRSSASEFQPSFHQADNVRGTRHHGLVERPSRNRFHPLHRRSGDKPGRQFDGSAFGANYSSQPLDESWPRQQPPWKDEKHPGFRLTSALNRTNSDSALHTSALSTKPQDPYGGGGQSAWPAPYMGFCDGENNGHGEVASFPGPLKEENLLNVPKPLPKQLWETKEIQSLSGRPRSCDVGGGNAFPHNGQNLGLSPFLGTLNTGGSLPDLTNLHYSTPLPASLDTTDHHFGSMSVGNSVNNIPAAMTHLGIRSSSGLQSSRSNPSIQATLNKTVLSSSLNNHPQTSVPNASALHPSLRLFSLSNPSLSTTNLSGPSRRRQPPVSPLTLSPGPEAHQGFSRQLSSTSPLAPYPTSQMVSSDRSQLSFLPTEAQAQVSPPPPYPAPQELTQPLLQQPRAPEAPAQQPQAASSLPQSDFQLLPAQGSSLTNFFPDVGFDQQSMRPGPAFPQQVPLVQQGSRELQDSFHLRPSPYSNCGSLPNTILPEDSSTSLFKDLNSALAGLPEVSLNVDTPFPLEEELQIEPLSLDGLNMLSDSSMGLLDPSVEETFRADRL
UniProt O43529, sequence (O43529 whole entry, looked up): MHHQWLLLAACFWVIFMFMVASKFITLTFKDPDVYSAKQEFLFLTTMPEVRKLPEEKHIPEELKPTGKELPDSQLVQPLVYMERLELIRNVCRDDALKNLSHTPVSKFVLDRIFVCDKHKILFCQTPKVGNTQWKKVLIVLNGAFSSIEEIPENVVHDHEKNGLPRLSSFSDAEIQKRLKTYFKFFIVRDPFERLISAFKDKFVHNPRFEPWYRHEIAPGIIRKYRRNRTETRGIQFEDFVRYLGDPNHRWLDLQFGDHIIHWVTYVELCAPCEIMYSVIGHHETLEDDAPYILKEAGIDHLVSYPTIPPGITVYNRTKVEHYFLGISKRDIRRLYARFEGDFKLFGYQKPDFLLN
UniProt A8MTT3, sequence (A8MTT3 whole entry, looked up): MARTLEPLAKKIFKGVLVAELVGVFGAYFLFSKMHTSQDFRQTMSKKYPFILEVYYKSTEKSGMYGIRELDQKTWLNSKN
UniProt Q53ET0, sequence (Q53ET0 whole entry, looked up): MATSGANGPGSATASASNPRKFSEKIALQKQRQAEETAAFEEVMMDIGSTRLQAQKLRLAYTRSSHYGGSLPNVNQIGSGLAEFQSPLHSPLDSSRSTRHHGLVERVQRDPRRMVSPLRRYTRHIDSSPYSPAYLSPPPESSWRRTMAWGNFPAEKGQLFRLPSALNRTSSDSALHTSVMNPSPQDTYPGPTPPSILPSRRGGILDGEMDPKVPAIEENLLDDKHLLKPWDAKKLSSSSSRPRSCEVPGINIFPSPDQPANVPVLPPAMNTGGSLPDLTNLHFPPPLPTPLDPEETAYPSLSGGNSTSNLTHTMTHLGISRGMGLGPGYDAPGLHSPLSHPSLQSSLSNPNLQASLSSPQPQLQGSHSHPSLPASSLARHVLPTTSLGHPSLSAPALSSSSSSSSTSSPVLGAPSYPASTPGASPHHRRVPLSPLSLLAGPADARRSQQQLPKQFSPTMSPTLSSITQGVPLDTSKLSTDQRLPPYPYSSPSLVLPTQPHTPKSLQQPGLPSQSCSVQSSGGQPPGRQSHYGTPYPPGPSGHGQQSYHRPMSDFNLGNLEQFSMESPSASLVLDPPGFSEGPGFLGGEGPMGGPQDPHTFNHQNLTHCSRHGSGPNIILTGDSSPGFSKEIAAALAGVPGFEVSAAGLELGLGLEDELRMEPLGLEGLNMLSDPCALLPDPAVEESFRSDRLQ
UniProt P33552, sequence (P33552 whole entry, looked up): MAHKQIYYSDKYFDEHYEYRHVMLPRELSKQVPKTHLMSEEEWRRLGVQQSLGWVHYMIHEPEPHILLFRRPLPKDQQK
UniProt Q13286, sequence (Q13286 whole entry, looked up): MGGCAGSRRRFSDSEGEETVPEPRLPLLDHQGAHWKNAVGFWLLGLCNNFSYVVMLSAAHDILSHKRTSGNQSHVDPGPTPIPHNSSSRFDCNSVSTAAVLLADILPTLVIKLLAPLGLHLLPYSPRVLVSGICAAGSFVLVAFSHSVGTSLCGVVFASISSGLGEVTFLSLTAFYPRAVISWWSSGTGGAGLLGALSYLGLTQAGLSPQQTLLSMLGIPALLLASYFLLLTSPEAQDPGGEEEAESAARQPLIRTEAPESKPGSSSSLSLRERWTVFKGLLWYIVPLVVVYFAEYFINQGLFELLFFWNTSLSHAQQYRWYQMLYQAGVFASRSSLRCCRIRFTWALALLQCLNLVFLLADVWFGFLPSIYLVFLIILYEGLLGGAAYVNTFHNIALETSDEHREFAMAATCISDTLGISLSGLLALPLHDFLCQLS
UniProt P55210, sequence (P55210 whole entry, looked up): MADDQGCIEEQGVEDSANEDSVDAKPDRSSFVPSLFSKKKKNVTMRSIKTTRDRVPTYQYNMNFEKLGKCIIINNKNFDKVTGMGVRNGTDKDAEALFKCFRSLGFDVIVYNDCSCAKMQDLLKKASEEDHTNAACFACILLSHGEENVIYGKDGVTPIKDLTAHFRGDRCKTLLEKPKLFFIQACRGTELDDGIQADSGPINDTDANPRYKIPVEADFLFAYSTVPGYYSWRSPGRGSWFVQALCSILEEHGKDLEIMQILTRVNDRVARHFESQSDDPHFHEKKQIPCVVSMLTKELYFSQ
UniProt Q8N668, sequence (Q8N668 whole entry, looked up): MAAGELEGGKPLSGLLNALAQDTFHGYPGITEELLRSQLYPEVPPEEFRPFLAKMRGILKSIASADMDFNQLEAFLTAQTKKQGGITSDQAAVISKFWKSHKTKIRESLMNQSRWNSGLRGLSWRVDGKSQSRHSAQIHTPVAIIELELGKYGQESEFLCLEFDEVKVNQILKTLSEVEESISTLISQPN
UniProt P51911, sequence (P51911 whole entry, looked up): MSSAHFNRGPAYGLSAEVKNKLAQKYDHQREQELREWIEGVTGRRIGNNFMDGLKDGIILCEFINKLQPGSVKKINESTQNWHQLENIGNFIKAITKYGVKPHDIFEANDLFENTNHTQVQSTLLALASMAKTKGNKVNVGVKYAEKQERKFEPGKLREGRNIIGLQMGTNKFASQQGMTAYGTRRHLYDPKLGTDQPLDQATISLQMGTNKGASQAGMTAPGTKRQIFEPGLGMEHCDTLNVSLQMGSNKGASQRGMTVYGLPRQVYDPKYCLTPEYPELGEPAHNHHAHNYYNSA
UniProt O95628, sequence (O95628 whole entry, looked up): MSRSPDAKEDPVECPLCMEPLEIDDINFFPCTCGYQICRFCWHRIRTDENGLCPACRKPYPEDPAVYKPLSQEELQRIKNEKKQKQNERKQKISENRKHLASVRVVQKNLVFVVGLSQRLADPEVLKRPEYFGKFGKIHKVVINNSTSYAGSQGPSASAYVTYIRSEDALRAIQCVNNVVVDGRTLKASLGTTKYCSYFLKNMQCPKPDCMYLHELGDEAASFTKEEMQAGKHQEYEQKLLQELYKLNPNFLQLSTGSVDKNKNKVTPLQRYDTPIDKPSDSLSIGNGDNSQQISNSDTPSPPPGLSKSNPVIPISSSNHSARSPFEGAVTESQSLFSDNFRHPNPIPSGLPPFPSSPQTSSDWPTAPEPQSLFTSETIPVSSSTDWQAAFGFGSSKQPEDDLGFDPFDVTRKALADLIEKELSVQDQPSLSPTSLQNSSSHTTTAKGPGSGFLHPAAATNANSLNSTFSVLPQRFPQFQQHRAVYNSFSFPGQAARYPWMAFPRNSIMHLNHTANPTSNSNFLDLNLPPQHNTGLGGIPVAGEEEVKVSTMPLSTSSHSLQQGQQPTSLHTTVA
UniProt P30305, sequence (P30305 whole entry, looked up): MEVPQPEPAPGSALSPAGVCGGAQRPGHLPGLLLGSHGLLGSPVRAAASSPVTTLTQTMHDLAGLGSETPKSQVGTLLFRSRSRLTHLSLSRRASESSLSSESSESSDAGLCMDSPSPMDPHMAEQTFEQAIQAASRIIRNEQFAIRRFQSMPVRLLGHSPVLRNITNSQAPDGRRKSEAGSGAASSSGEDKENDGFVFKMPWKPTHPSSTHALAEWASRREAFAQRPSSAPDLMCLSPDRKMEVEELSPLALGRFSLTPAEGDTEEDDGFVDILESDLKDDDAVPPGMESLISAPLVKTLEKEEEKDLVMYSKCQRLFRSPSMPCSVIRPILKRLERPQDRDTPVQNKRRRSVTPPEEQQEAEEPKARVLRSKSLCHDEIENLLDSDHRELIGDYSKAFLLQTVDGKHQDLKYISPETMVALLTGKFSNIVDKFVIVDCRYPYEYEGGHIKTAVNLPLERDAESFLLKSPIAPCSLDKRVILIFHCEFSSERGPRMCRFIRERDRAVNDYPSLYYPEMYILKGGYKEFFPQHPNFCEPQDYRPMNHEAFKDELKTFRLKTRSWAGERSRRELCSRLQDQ
UniProt Q9UNS2, sequence (Q9UNS2 whole entry, looked up): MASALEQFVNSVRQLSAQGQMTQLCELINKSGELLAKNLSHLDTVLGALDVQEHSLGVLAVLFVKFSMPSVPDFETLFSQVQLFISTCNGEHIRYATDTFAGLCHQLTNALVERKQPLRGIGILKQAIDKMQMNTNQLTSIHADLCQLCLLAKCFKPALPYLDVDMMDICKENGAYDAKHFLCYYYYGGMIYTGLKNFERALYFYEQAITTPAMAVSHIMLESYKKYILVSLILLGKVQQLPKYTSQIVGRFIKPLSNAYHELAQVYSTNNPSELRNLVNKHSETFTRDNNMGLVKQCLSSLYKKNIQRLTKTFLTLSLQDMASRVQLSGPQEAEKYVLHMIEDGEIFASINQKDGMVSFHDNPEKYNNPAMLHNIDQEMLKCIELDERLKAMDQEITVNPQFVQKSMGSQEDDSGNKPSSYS
UniProt Q96F85, sequence (Q96F85 whole entry, looked up): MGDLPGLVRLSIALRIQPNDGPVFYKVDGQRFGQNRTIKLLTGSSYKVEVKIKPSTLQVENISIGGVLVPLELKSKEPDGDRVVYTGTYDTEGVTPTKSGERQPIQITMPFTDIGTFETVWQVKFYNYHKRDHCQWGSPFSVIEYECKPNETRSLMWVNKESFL

| Target | log2 fold change [1] | log2 fold change (sotrastaurin) | log2 fold change (alvocidib) | log2 fold change (Tubastatin A) | log2 fold change (defactinib) | log2 fold change (rucaparib) | log2 fold change (encorafenib) | log2 fold change [2] | log2 fold change (saracatinib) | log2 fold change [3] |
| --- | --- | --- | --- | --- | --- | --- | --- | --- | --- | --- |
| CCNL1 (UniProt Q9UK58) | -0.179 | – | – | – | – | – | – | – | – | – |
| CNN1 (UniProt P51911) | – | 0.15 | -0.115 | 0.126 | -0.028 | 0.102 | -0.046 | 0.043 | – | – |
| CNOT4 isoform 9 (UniProt O95628) | 0.187 | – | 0 | -0.027 | -0.129 | -0.057 | -0.05 | 0.038 | 0.077 | -0.021 |
| CS (UniProt F8VU34) | – | – | – | – | – | 0.268 | 0.158 | – | – | – |
| CLN3 (UniProt Q13286) | 0.004 | – | 0.107 | 0.065 | -0.039 | 0.082 | -0.053 | 0.149 | 0.046 | -0.097 |
| CA1 (UniProt E5RIF9) | – | – | – | -0.178 | -0.09 | – | – | -0.129 | 0.272 | 0.093 |
| C5orf30 (UniProt Q96GV9) | – | – | – | 0.502 | – | – | – | – | – | – |
| COPS3 isoform 2 (UniProt Q9UNS2) | – | 0.134 | – | -0.005 | 0.109 | -0.055 | -0.041 | 0.059 | – | – |
| CNRIP1 (UniProt Q96F85) | 0.053 | – | – | – | – | – | – | – | – | – |
| CEBPZOS (UniProt A8MTT3) | 0.039 | – | – | -0.06 | -0.012 | 0.159 | -0.038 | -0.02 | 0.079 | -0.032 |
| CFAP58 (UniProt Q5T655) | – | – | – | – | – | -1.21 (active) | 0.265 | – | – | – |
| CDC25B isoform 4 (UniProt P30305) | -0.019 | -0.018 | -0.031 | – | -0.25 | 0.054 | -0.059 | 0.087 | – | – |
| CHST10 (UniProt O43529) | 0.035 | -0.01 | -0.106 | -0.037 | – | – | – | – | – | – |
| CASP7 isoform 3 (UniProt P55210) | 0.151 | – | – | – | – | -0.013 | 0.014 | – | 0.185 | 0.254 |
| CPNE5 (UniProt Q9HCH3) | 0.049 | – | 0.134 | 0.082 | – | – | – | – | – | – |
| CDCA2 (UniProt Q69YH5) | -0.152 | -0.148 | 0.008 | 0.217 | -0.063 | 0.011 | 0.318 | -0.03 | – | – |
| CKS2 (UniProt P33552) | – | – | – | 0.031 | – | 0.025 | 0.078 | – | -0.044 | -0.101 |
| CD68 (UniProt P34810) | 0.043 | -0.031 | – | – | – | – | – | – | – | – |
| COMMD1 (UniProt Q8N668) | 0.119 | -0.038 | – | -0.213 | -0.151 | 0.15 | -0.028 | 0.092 | – | – |
| CASK (UniProt O14936) | -0.064 | – | – | – | – | – | – | – | -0.068 | -0.009 |
| CRTC2 (UniProt Q53ET0) | -0.269 | -0.09 | – | -0.031 | -0.218 | 0.053 | -0.026 | -0.103 | – | – |
| CRTC3 (UniProt Q6UUV7) | – | 0.044 | -0.051 | -0.109 | 0.025 | – | – | -0.06 | – | – |
| CHST11 (UniProt Q9NPF2) | 0.079 | -0.02 | -0.049 | 0.08 | -0.003 | 0.083 | 0.177 | -0.048 | – | – |
| COMMD3-BMI1 (UniProt R4GMX3) | – | -0.024 | 0.05 | -0.074 | – | – | – | – | – | – |
| CCDC57 (UniProt Q2TAC2) | 0.04 | 0.059 | -0.055 | 0.026 | 0.02 | -0.15 | 0.041 | 0.007 | – | – |
